Experimental findings from PubChem BioAssay (NCATS) are described below.

Structures are written as SMILES. Several values for one entry are separate records, joined by “and”; a condition that tells them apart may be missing. Equal values may be shown once. Records with an inconclusive call do not appear. Activity calls are given as the source filed them. Unless noted, the call rests on the fitted dose curve; in most records, active means well fitted curve in the direction sought with a large enough effect; inconclusive means small, poorly fitted or top-dose-only effect, or another doubt; inactive means no such curve, though single readings can be large; an effect the other way counts as inactive or inconclusive.

A short description of experiment [1]: High-throughput drug toxicity screening in the BPDCN cell line Gen2.2 (AID 1224824; call rule not given here;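 further: cells exposed to compounds for 48 h before reading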). As to conditions: Gen2.2 BPDCN cells; at 45.8 µM (top of the series) unless noted. The method, boiled down:
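CellTiter-Glo luminescence after 48 h compound exposure of Gen2.2 cells; percent activity set with DMSO as 100% and bortezomib (9.2 uM final) as 0%. Cells seeded at 500 per well, RPMI + 10% FBS, 37 °C.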

Experiment [2] in a line: High-throughput drug toxicity screening in the BPDCN cell line Cal-1 (AID 1224825; call rule not given here). As to conditions: Cal-1 BPDCN cell viability, qHTS; at 45.8 µM (top of the series) unless noted. The method in brief:
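CellTiter-Glo luminescence after 48 h compound exposure; percent activity scaled with DMSO as 100% and bortezomib (9.2 uM final) as 0%. Cal-1 cells seeded at 500/well in RPMI, 10% FBS, no phenol red.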
(In general: Quantitative high-throughput screening tests each substance at several concentrations.)

Experiment [3] in a line: qHTS assay for measurement of the activity of small molecule inhibitors on Zika virus induced Caspase-3 activity in human iPSC derived neural progenitor cells (hNPCs) (AID 1224857). Further: % of control where 0% means no effect; nearly all actives have a fitted effect of over 65% in size. The method, boiled down:
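Percent inhibition of virus-induced caspase-3/7 luminescence (Caspase-Glo), scaled between uninfected cells and Zika-infected cells. hNPCs received compound 1 hr before ZIKV at 2 FFU/cell, with 6 hours infection at 37 C.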

Experiment [4] in a line: qHTS assay for measurement of the activity of small molecule inhibitors on Zika virus induced Caspase-3 activity in human astrocytoma cells (AID 1224859).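 Further: plate controls were ZIKV-infected untreated cells for no effect and uninfected cells for full effect.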 The method in brief:
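Luminescent caspase-3/7 read-out (30 min reagent, room temperature) in human SNB-19 cells infected 6 h with ZIKV (2 FFU/cell) after 1 h compound pre-incubation; Data were normalised to uninfected and infected wells.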

A short description of experiment [5]: qHTS Screen of the MIPE 4.0 Collection Against Ewings Sarcoma (EW8) (AID 1259255). Further: nearly all actives have a fitted effect of over 35% in size. Further: potency means the concentration at half of the fitted maximal effect.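 On viability: 100% = DMSO-treated cells and 0% = medium-only wells without cells.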 The method in brief:
(§1)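 Log-phase cells in RPMI with 5% FBS attached for 4 h, then received compounds as a titration for 48 h at 37C, 5% CO2. Viability was read by CellTiter-Glo luminescence and normalized to DMSO and no-cell wells.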

A short description of experiment [6]: qHTS Screen of the MIPE 4.0 Collection Against Ewings Sarcoma (TC32) (AID 1259256). Further: nearly all actives have a fitted effect of over 45% in size. Further: potency means the concentration at half of the fitted maximal effect. The method in brief:
as §1

A short description of experiment [7]: P-glycoprotein substrates identified in KB-8-5-11 adenocarcinoma cell line, qHTS therapeutic library screen (AID 1346987). Further: nearly all actives have a fitted effect of over 65% in size. Further: potency means the concentration at half of the fitted maximal effect. The method, boiled down:
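Luminescence from CellTiter-Glo, read 5 min after addition, quantified survival of KB-8-5-11 (P-gp-overexpressing) cells exposed to compounds for 72 h. AC50 was derived from concentration-response curves.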

For experiment [8], the target named is Atrial natriuretic peptide receptor 1 (Homo sapiens) (UniProt P16066). Put plainly: Natriuretic polypeptide receptor (hNpr1) antagonism - Pilot screen (AID 1347049; calls by dose curve;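 further: agonist-evoked cGMP luminescence read 20 min after hNppA addition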; further: potency means the concentration at half of the fitted maximal effect). The method, boiled down:
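cGMP-sensor HEK293/hNpr1 cells, 1500/well, plated overnight at 37C. 2% GloSensor reagent, 2 h RT. Compound (23 nL pin transfer) 30 min RT, baseline luminescence pre-read. 0.1 nM hNppA, 20 min RT, post-read.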

The target in experiment [9] is Atrial natriuretic peptide receptor 2 (Homo sapiens) (UniProt P20594). Kind of experiment: Natriuretic polypeptide receptor (hNpr2) antagonism - Pilot subtype selectivity assay (AID 1347050; calls by dose curve; further: potency means the concentration at half of the fitted maximal effect). The method in brief:
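Luminescence from a genetically encoded cGMP luciferase biosensor in hNpr2-expressing HEK293 cells is read before and 20 min after adding 1 nM hNppC. Test compounds, in interplate 1:5 titrations, are added 30-50 min ahead of the agonist.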

Experiment [10] can be described thus: qHTS Screen of the MIPE 4.0 Collection Against Ewings Sarcoma (TC71) (AID 1259253). Further: nearly all actives have a fitted effect of over 40% in size. Further: potency means the concentration at half of the fitted maximal effect. The method in brief: as §1
Experiment [11] can be described thus: qHTS assay to identify small molecule inhibitors of chordoma cells - UCH-1 (AID 1259355). Further: nearly all actives have a fitted effect of over 55% in size. Further: potency means the concentration at half of the fitted maximal effect. The method, boiled down: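 Screening used approved and investigational drugs in 15-point titration against 800 seeded cells per well. A fixed combination of auranofin with camptothecin, doxorubicin, rubitecan and topotecan followed compound addition, and growth was scored by CellTiter-Glo after 48hr.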

Experiment [12] is described as follows: Identifying Small Molecule Inhibitors of Pancreatic Cancer Stem Cells (SN12C, Adherent) (AID 1259358).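 Further: potency means the concentration at half of the fitted maximal effect; cell survival measured after 48 h of compound exposure.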 The method, boiled down:
(§2)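 Spheroids grown 14 days in stem cell media on hydrogel-coated nonadherent plates; 2D lines seeded directly. Compounds added after 4 h attachment, 48 h at 37C, 5% CO2; CellTiter-Glo luminescence normalized to DMSO (no inhibition) and no-cell wells (full inhibition).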

Experiment [13] in a line: Identifying Small Molecule Inhibitors of Pancreatic Cancer Stem Cells (Panc1, Spheroid) (AID 1259359).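 Further: potency means the concentration at half of the fitted maximal effect; compound exposure lasted 48 h before reading.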 Particulars: Panc1 spheroid cancer stem cell viability. The method in brief: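 Spheroids grown 14 days in stem cell media on nonadherent hydrogel before screening; cells attached 4 h, then compound exposure 48 h at 37C, 5% CO2. CellTiter-Glo luminescence normalized to DMSO (no inhibition) and no-cell wells (full inhibition).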

Experiment [14] in a line: Identifying Small Molecule Inhibitors of Pancreatic Cancer Stem Cells (A278, Adherent) (AID 1259361). Further: nearly all actives have a fitted effect of over 35% in size. The method, boiled down:
as §2

Experiment [15] is described as follows: qHTS Screen of the MIPE 4.0 Collection Against Ewings Sarcoma (RDES) (AID 1259252). Further: nearly all actives have a fitted effect of over 35% in size. Further: potency means the concentration at half of the fitted maximal effect. The method in brief:
as §1

Experiment [16] is described as follows: qHTS assay to identify small molecule inhibitors of chordoma cells - UCH-2 (AID 1259356). Further: on the % scale 0 is the no-effect control and ±100 the full control effect.
Experiment [17] can be described thus: P-glycoprotein substrates identified in KB-3-1 adenocarcinoma cell line, qHTS therapeutic library screen (AID 1346986). Further: nearly all actives have a fitted effect of over 60% in size. Particulars: KB-3-1 parental cells viability, CellTiter-Glo, 72 h; at 44.5 µM (top of the series). The method in brief: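 In 1536-well format, 500 cells/well received pinned compound titrations and were incubated 72 h, 5% CO2. Viability was read by CellTiter-Glo; cytotoxic if AC50 < 10 uM and efficacy >50%.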

Sequence of Atrial natriuretic peptide receptor 1 (Homo sapiens) (P16066 whole entry, looked up): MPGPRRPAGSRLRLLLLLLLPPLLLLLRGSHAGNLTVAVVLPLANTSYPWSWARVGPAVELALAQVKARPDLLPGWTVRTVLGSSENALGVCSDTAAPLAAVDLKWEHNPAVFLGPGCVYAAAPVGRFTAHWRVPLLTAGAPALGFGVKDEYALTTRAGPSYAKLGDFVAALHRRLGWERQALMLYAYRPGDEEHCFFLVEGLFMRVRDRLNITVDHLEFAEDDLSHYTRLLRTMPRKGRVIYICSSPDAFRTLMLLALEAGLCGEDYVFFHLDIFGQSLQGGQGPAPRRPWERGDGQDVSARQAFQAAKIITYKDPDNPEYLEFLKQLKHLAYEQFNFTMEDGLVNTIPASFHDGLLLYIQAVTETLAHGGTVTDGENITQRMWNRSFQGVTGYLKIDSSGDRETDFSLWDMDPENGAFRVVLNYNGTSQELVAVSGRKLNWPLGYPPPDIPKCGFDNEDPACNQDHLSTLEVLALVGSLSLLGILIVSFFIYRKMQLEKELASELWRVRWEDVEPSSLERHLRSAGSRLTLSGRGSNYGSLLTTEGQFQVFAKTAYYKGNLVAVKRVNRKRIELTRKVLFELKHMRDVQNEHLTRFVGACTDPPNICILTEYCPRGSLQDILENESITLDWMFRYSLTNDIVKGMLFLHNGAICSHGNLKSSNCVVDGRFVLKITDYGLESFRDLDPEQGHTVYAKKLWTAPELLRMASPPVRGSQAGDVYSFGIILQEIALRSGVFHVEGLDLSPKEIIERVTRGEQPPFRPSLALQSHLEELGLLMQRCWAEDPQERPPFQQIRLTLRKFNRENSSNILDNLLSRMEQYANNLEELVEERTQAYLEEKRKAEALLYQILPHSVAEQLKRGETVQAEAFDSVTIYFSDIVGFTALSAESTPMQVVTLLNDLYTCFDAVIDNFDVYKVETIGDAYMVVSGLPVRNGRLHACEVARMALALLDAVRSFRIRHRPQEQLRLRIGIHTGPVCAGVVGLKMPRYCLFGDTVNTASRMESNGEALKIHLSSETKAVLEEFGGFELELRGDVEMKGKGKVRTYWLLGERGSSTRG
Sequence of Atrial natriuretic peptide receptor 2 (Homo sapiens) (P20594 whole entry, looked up): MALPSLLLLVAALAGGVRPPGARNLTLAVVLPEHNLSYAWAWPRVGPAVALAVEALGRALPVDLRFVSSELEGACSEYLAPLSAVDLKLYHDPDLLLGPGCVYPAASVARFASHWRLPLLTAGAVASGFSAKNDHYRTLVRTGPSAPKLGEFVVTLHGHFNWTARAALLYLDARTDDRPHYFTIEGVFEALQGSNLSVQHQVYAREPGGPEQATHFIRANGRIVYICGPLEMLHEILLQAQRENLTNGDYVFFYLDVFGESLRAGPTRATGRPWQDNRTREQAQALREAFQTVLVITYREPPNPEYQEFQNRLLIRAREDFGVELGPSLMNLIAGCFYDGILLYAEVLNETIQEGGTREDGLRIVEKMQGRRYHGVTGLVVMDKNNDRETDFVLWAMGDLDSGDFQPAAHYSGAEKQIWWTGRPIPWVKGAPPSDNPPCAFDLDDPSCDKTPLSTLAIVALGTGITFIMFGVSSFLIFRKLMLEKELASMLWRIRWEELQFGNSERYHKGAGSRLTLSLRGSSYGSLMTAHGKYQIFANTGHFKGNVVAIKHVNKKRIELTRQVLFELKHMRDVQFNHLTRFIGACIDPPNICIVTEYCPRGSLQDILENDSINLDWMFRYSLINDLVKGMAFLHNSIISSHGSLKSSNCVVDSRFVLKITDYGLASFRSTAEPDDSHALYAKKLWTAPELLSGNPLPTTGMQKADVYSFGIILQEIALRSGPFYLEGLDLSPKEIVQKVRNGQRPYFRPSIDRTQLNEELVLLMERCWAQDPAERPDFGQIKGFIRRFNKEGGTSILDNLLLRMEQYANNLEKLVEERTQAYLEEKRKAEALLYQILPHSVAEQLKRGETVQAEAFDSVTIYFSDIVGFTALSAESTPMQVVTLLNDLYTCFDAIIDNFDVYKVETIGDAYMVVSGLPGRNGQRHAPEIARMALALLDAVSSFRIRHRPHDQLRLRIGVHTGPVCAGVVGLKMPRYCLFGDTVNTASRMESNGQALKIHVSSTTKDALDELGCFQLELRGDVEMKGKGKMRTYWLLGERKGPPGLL

For the compound `NC(=O)c1ccc2[nH]ccc2c1`, the cell viability, % of control (lower = more cytotoxic) in experiment [1] amounted to 140%. The viability (% of control) in experiment [2] worked out at 90.6%. In addition, the Potency entry in experiment [3], in experiment [4], in [5], in [6], in experiment [7] and in experiment [8] was “inactive” throughout. Moreover, the Potency entry in [9] was “inactive”.

With `COc1cc([C@@H]2c3cc4c(cc3[C@H](O)[C@H]3COC(=O)[C@H]23)OCO4)cc(OC)c1OC`, the cell viability, % of control (lower = more cytotoxic) in [1] came to 7.94%. In experiment [2], the viability (% of control) was 8.85%. Further, the Potency result in experiment [3], in experiment [4], in [10] and in experiment [5] was “inactive” in each case. The Potency in [11] was 0.0079 µM (active); in experiment [12], 0.0187 µM (active); in [13] it was 0.0021 µM (active); in [7] it was 130 nM (active) and 11.8 nM (active). Moreover, the IC50 (viability decrease) in [14] was 0.0148 µM (active).

In the case of `CC(C)C1CCC(C(=O)N[C@H](Cc2ccccc2)C(=O)O)CC1` (stereo partly specified), the cell viability, % of control (lower = more cytotoxic) in experiment [1] amounted to 139%. Further, in experiment [2], the viability (% of control) was determined as 99.1%. Besides, the Potency entry in experiment [4], in [15], in experiment [10], in experiment [5], in experiment [6] and in [11] was “inactive” in each case. The Potency result in experiment [16] and in experiment [7] was “inactive” in each case.

As for `CNS(=O)(=O)Cc1ccc2[nH]cc(CCN(C)C)c2c1`, in experiment [1], the cell viability, % of control (lower = more cytotoxic) was found to be 219%. Besides, the viability (% of control) in experiment [2] came to 117%. The Potency entry in experiment [4], in [15], in experiment [10], in experiment [5], in [6] and in experiment [11] was “inactive” each time. In addition, the Potency entry in experiment [16] and in experiment [7] was “inactive” each time.

As for `CC1=C(C(=O)O)N2C(=O)[C@@H](NC(=O)C(N)c3ccccc3)[C@H]2SC1` (stereo partly specified), in [1], the cell viability, % of control (lower = more cytotoxic) turned out to be 114%. In addition, the viability (% of control) in experiment [2] turned out to be 12.1%. Further, the Potency result in experiment [4], in experiment [10], in experiment [5], in experiment [6], in experiment [7] and in experiment [8] was “inactive” throughout. Further, the Potency result in [9] was “inactive”. Moreover, the result in [17] was inactive.

For `CCN[C@H]1C[C@H](C)S(=O)(=O)c2sc(S(N)(=O)=O)cc21`, the cell viability, % of control (lower = more cytotoxic) in experiment [1] was 71.7%. Also, the viability (% of control) in experiment [2] is 102%. Moreover, the Potency result in experiment [4], in experiment [10], in experiment [5], in experiment [6], in [11] and in experiment [16] was “inactive” in each case. Moreover, the Potency result in experiment [7] is “inactive”.

On to `CC1=CC(=O)c2ccccc2C1=O`, for which, in experiment [1], the cell viability, % of control (lower = more cytotoxic) turned out to be 2.97%. Moreover, the viability (% of control) in experiment [2] is 1.39%. Moreover, the Potency entry in experiment [4] and in experiment [7] was “inactive” each time. The Potency was 18.7 µM (active) in experiment [15], 26.4 µM (active) in experiment [10] and 26.4 µM (active) in [6]. Moreover, in experiment [17], the result was inactive.

Consider `Cc1ccc(S(=O)(=O)N[C@@H](Cc2ccccc2)C(=O)CCl)cc1`, for which the cell viability, % of control (lower = more cytotoxic) in [1] stood at 4.27%. The viability (% of control) in [2] is 3.45%. Besides, the Potency entry in [4] is “inactive”. The Potency was 18.7 µM (active) in experiment [10]; 16.6 µM (active) in experiment [5]; 14.8 µM (active) in [6]; 12 µM (active) in experiment [8]; 5.85 µM (active) in experiment [9].

For the compound `N[C@@H](C(=O)N[C@@H]1C(=O)N2C(C(=O)O)=C(Cl)CS[C@H]12)c1ccccc1`, the cell viability, % of control (lower = more cytotoxic) in experiment [1] amounted to 133%. Moreover, the viability (% of control) in experiment [2] is 108%. Also, the Potency entry in experiment [4], in experiment [15], in [5], in experiment [6], in [11] and in experiment [16] was “inactive” in each case. In addition, the Potency entry in experiment [7] is “inactive”.

In the case of `CCCCCCNC(=O)n1cc(F)c(=O)[nH]c1=O`, the cell viability, % of control (lower = more cytotoxic) in experiment [1] was found to be 106%. Further, in experiment [2], the viability (% of control) is 33.8%. The Potency entry in experiment [4], in experiment [11] and in [16] was “inactive” in each case. Also, the Potency is 13.2 µM (active) in experiment [15], 8.33 µM (active) in experiment [10], 18.7 µM (active) in experiment [6] and 6.51 µM (active) in experiment [7].

For `Cc1ncc([N+](=O)[O-])n1CCO`, the cell viability, % of control (lower = more cytotoxic) in experiment [1] is 180%. In addition, the viability (% of control) in experiment [2] was found to be 76.6%. The Potency result in experiment [4], in [10], in experiment [5], in experiment [6], in experiment [11] and in [7] was “inactive” in each case.
